Compounds without any hit were thinned out: in the full panel of roughly 83,000, 20% have a hit.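 Negative percent growth values reflect cell death: -40 means 40% of the cells present at the start died, and -100 means all died.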 A number with no mark means an inactive call. Activity calls are given as the source filed them. Rule for the calls: active = growth percent below 10; inactive = the rest.
Experiments:
Experiment in all cases: NCI-60 one-dose screen, 48 h (100 = growth as untreated, 0 = no growth, -100 = all killed)
Conditions in all cases: 10 µM unless noted
K-562 leukemia = system: K-562 leukemia
MALME-3M melanoma = system: MALME-3M melanoma
MDA-MB-231 breast = system: MDA-MB-231 breast
RXF 393 renal = system: RXF 393 renal
SF-268 CNS = system: SF-268 CNS
SF-295 CNS = system: SF-295 CNS
SF-539 CNS = system: SF-539 CNS
UACC-257 melanoma = system: UACC-257 melanoma
M14 melanoma = system: M14 melanoma
HCT-15 colon = system: HCT-15 colon
HT29 colon = system: HT29 colon
SNB-75 CNS = system: SNB-75 CNS
SNB-19 CNS = system: SNB-19 CNS
U251 CNS = system: U251 CNS
PC-3 prostate = system: PC-3 prostate
SK-MEL-5 melanoma = system: SK-MEL-5 melanoma
UACC-62 melanoma = system: UACC-62 melanoma
LOX IMVI melanoma = system: LOX IMVI melanoma
SK-MEL-28 melanoma = system: SK-MEL-28 melanoma
SK-MEL-2 melanoma = system: SK-MEL-2 melanoma

| SMILES | growth (K-562 leukemia) | growth (MALME-3M melanoma) | growth (MDA-MB-231 breast) | growth (RXF 393 renal) | growth (SF-268 CNS) | growth (SF-295 CNS) | growth (SF-539 CNS) | growth (UACC-257 melanoma) | growth (M14 melanoma) | growth (HCT-15 colon) | growth (HT29 colon) | growth (SNB-75 CNS) | growth (SNB-19 CNS) | growth (U251 CNS) | growth (PC-3 prostate) | growth (SK-MEL-5 melanoma) | growth (UACC-62 melanoma) | growth (LOX IMVI melanoma) | growth (SK-MEL-28 melanoma) | growth (SK-MEL-2 melanoma) |
| --- | --- | --- | --- | --- | --- | --- | --- | --- | --- | --- | --- | --- | --- | --- | --- | --- | --- | --- | --- | --- |
| O=C(c1ccc(O)cc1)C1[C@H](c2ccc(Cl)cc2)[C@@H](c2ccccc2)NC12C(=O)Nc1ccc(Cl)cc12 (stereo not given in full) | 28.1% | 74.5% | 48.6% | 27.7% | 37.7% | 41.1% | 66.4% | 62.9% | 47.7% | 28.9% | 4.23% (active) | 46.2% | 63% | 29.6% | 24.6% | 67.3% | 53.6% | 26.8% | 76.2% | – |
| CC(=O)Oc1ccccc1C(=O)Nc1cc(C(C)C)ccc1C | 7.45% (active) | -6.69% (active) | 7.22% (active) | -2.41% (active) | 19.8% | 11.3% | 15.6% | -9.44% (active) | 33.2% | 14% | 91.5% | 26.1% | 17.5% | 10.1% | 22.1% | -31.9% (active) | 16.9% | 12.4% | 18% | – |
| NS(=O)(=O)c1ccc(Nc2nc(SCC(=O)c3ccc(Cl)cc3)nc3ccccc23)cc1 | 84% | 92.8% | 87.9% | 103% | 104% | 95.1% | 88.3% | 102% | 97% | 86.6% | 105% | 75.3% | 97.8% | 95.2% | 89.9% | 95.3% | 79.4% | 99.5% | 100% | – |
| Cc1ccc(-c2nc(C(Cl)Cl)nc3cc(-c4ccccc4)nn23)cc1 | 14.3% | 3.13% (active) | 12.9% | -63.8% (active) | 23.9% | 10.3% | 34.4% | 28.9% | -11.1% (active) | 5.49% (active) | -43.7% (active) | -3.07% (active) | 14.8% | -58.6% (active) | 26.8% | 67.3% | 55.7% | 43.6% | 1.35% (active) | – |
| OC1CCN(CCCOc2c3ccc(Cl)cc3nc3c2oc2ccc(Cl)cc23)CC1 | -51.7% (active) | -66.6% (active) | 24.5% | -80.4% (active) | 27.4% | 17.8% | -74.1% (active) | -13.4% (active) | -93.8% (active) | -83% (active) | -86% (active) | 14.9% | 29.5% | -93.5% (active) | 21% | -7.79% (active) | -68.4% (active) | -92.9% (active) | -84.5% (active) | – |
| Fc1ccc(-c2cc3nc(C(Cl)Cl)nc(-c4ccccc4)n3n2)cc1 | 19.2% | 47.2% | -10.2% (active) | -62.9% (active) | 10.2% | 2.73% (active) | -10.6% (active) | -2.11% (active) | 26.9% | 7.35% (active) | -41.4% (active) | -30% (active) | -6.52% (active) | -58.2% (active) | -24.5% (active) | 75.2% | 36.2% | 86.9% | -7.7% (active) | 53.5% |
| c1ccc2c(NCCCN3CCOCC3)c3oc4ccccc4c3nc2c1 | 2.74% (active) | -25.9% (active) | -27.9% (active) | -76.2% (active) | -3.87% (active) | -17.6% (active) | -29.5% (active) | -7.26% (active) | -32% (active) | 0.78% (active) | -48.2% (active) | -4.26% (active) | 5.03% (active) | -2.33% (active) | 7.6% (active) | -90.4% (active) | -52.1% (active) | -38.6% (active) | -46.9% (active) | -75.4% (active) |
| COc1ccc(-c2nn3c(-c4ccccc4F)nnc3s2)cc1 | 18.7% | 66.1% | 41.1% | 68.4% | 74.2% | 58.5% | 59.3% | 86.4% | 34.8% | 31.5% | 39.3% | 66.3% | 73.2% | 55.7% | 83.1% | 64.4% | 51.1% | 60.3% | 59.4% | 30.5% |
